Results: PubChem BioAssay (NCATS)
Inconclusive results are not listed. Calls of active or inactive are those of the source. Unless noted, calls follow the shape of the dose curve; as a rule, active = well fitted curve in the direction sought with a large enough effect; inconclusive = small, poorly fitted or top-dose-only effect, or another doubt; inactive = no such curve, though single readings can be large; an effect the other way counts as inactive or inconclusive.

How the values were obtained:
[1] = qHTS assay for small molecule antagonists of peroxisome proliferator-activated receptor delta signaling (AID 588535; active = well fitted inhibition curve with a large enough effect in the signal ratio, with a control signal flat, not every such curve was filed as active; the % refers to the signal ratio;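 as to max response: cells co-treated with a PPAR-delta agonist as stimulator during compound exposure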); details: HEK293T PPARd-UAS-bla, beta-lactamase FRET ratio, 18 h; 460 nm channel
How it was run: (§1)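 Inhibition of PPAR-delta response element-driven beta-lactamase expression is measured in HEK293T cells exposed to a compound titration series for 18 hrs at 37 C. Half-maximal inhibition comes from Hill equation fitting.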

[2] = target: Peroxisome proliferator-activated receptor delta (Homo sapiens) (UniProt Q03181); assay: as above
How it was run: as §1

[3] = target: Peroxisome proliferator-activated receptor gamma (Homo sapiens) (UniProt P37231); assay: qHTS assay for small molecule agonists of peroxisome proliferator-activated receptor gamma signaling (AID 588536; active = well fitted curve in the direction sought with a large enough effect in the signal ratio, with a control signal flat, not every such curve was filed as active; the % refers to the signal ratio;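 also: 0% = DMSO basal wells and 100% = rosiglitazone at 2 µM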)
How it was run: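 Cells were plated and held 6–6.5 h at 37 C, then compounds were added as a titration series. After a further 16 h, CCF4 dye was loaded for 2 h at room temperature and emission at 460/530 nm recorded.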

[4] = target: Peroxisome proliferator-activated receptor gamma (Homo sapiens) (UniProt P37231); assay: qHTS assay for small molecule antagonists of peroxisome proliferator-activated receptor gamma signaling (AID 588537; active = well fitted inhibition curve with a large enough effect in the signal ratio, with a control signal flat, not every such curve was filed as active; the % refers to the signal ratio;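 also: reporter cells co-stimulated with 50 nM rosiglitazone agonist during compound treatment; % of control where 0% means no effect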)
How it was run: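 Compounds are tested as concentration series for inhibition of rosiglitazone-driven (50 nM) reporter expression in GeneBLAzer PPAR-gamma-UAS-bla HEK293 cells. After 16 h at 37 C, CCF4 substrate is added for 2 h at room temperature and blue/green fluorescence is measured.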

[5] = target: Vitamin D3 receptor (Homo sapiens) (UniProt P11473); assay: qHTS assay for small molecule antagonists of vitamin D receptor signaling (AID 588541; calls by dose curve;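 also: receptor activated by calcitriol during compound treatment; series mostly up to about 77 µM; % is scaled to controls: 0 for no effect and ±100 for the full control effect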)
How it was run: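 VDR-UAS-bla HEK293T cells (2000/well, 2% charcoal-stripped FBS) were treated with titrated compounds plus 1-alpha,25-dihydroxyvitamin D3 (50 nM or 3 nM final) for 16 h at 37 C. CCF4 beta-lactamase fluorescence was read; Hill fits gave IC50.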

[6] = target: Vitamin D3 receptor (Homo sapiens) (UniProt P11473); assay: qHTS assay for small molecule agonists of vitamin D receptor signaling (AID 588543; calls by dose curve;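 also: 0% = DMSO basal and 100% = reference agonist control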)
How it was run: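 GeneBLAzer VDR-UAS-bla HEK293T cells in 2% charcoal-stripped FBS medium were dosed with compound titrations for 16 h at 37 °C; CCF4 β-lactamase readout (405 nm ex, 460/530 nm em). EC50 and efficacy from Hill fits, normalized to 50 nM calcitriol (100%) and DMSO (0%).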

[7] = qHTS assay for small molecule agonists of retinoid X receptor alpha signaling (AID 588544; calls by dose curve;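 as to activation: 0% = DMSO basal wells and 100% = reference agonist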); details: HEK293T RXRa-UAS-bla, beta-lactamase reporter, 18 h; 530 nm emission
[8] = target: Retinoic acid receptor RXR-alpha (Homo sapiens) (UniProt P19793); assay: as above
[9] = target: Thyroid hormone receptor beta (Homo sapiens) (UniProt P10828); assay: qHTS assay for small molecule agonists of thyroid hormone receptor beta signaling (AID 588545; calls by dose curve)
How it was run: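 HEK 293 TR-UAS-bla; agonist mode; 18 hrs, 37 C; CCF4, ex 405/em 460 and 530 nm; norm. T3 10 nM = 100%, DMSO = 0%; Hill fit → EC50, efficacy.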

[10] = qHTS assay for small molecule antagonists of retinoid X receptor alpha signaling (AID 588546; active = well fitted inhibition curve with a large enough effect in the signal ratio, with a control signal flat, not every such curve was filed as active; the % refers to the signal ratio;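 also: cells stimulated with 9-cis-retinoic acid as agonist; % is scaled to controls: 0 for no effect and ±100 for the full control effect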); details: HEK293T RXRa-UAS-bla, beta-lactamase ratio, antagonist mode; measured here: W530 green channel, cytotoxicity proxy
How it was run: (§2)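 Beta-lactamase reporter inhibition, read as CCF4 fluorescence ratio (ex 405, em 460/530 nm) after 2 h at RT. HEK293T UAS-bla cells, 2500/well, were stimulated with 9-cis-RA at 500 or 100 nM final alongside test compound for 18 h at 37 C.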

[11] = target: Retinoic acid receptor RXR-alpha (Homo sapiens) (UniProt P19793); assay: as above; details: HEK293T RXRa-UAS-bla, beta-lactamase ratio, antagonist mode
How it was run: as §2

[12] = target: Thyroid hormone receptor beta (Homo sapiens) (UniProt P10828); assay: qHTS assay for small molecule antagonists of thyroid hormone receptor beta signaling (AID 588547; active = well fitted inhibition curve with a large enough effect in the signal ratio, with a control signal flat, not every such curve was filed as active; the % refers to the signal ratio;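 also: cells stimulated with 0.4 nM T3 agonist during compound exposure; series mostly up to about 77 µM; % is scaled to controls: 0 for no effect and ±100 for the full control effect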); details: TR-UAS-bla HEK293, beta-lactamase ratio, antagonist mode, 18 h
How it was run: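 TR-UAS-bla GripTite HEK293 cells in 2% charcoal/dextran FBS medium were preincubated 4 h at 37 C, given compound (0.59 nM to 92 uM) plus 0.4 nM T3 (final) for 18 h, then CCF4 for 2 h at RT; Hill fit gave IC50.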

[13] = qHTS assay for small molecule activators of the p53 signaling pathway (AID 651743; active = well fitted activation curve with a large enough effect in the signal ratio, not every such curve was filed as active; the % refers to the signal ratio; also: series mostly up to about 92 µM; % of control where 0% means no effect); details: HCT-116 p53RE-bla, beta-lactamase FRET ratio, 16 h; activation: stronger effect = higher value
How it was run: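 Agonist-mode quantitative HTS in HCT-116 cells carrying a p53-response-element beta-lactamase reporter; 16 h compound treatment at 37 C, then FRET substrate loading for 2 h at room temperature and fluorescence read.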

[14] = qHTS assay for environmental chemicals that activate the Aryl hydrocarbon Receptor (AhR) signaling pathway (AID 651777); details: 1A2-DRE human hepatoma cells, luciferase, 24 h; activation: stronger effect = higher value; also: % of control where 0% means no effect; nearly all actives have a fitted effect of over 15% in size
How it was run: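 Human hepatoma 1A2-DRE cells, stably carrying a dioxin response element and CYP1A2 promoter driving luciferase, were exposed to compounds for 24 hr at 37 C and 5% CO2. Luciferase signal was then read after 30 min One-Glo at room temperature.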

[15] = target: Peroxisome proliferator-activated receptor alpha (Homo sapiens) (UniProt Q07869); assay: qHTS assay for small molecule agonists of the peroxisome proliferator-activated receptor alpha (PPARalpha) signaling pathway (AID 651778); details: PathHunter PPARalpha complementation, chemiluminescence, 6 h; max response: stronger effect = higher value; also: % of control where 0% means no effect
How it was run: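 Cells plated at 2,000/well and held overnight at 37 C, 5% CO2, then compound added by pin tool for 6 hr; after PathHunter detection reagent and 60 min at room temperature, chemiluminescence from enzyme complementation was read.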

[16] = qHTS assay for small molecule agonists of the antioxidant response element (ARE) signaling pathway measured by Nrf2-dependant transcriptional activity (AID 720636; active = well fitted curve in the direction sought with a large enough effect in the repeat runs; an effect the other way counts as inactive or inconclusive; also: % of control where 0% means no effect)
How it was run: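 ARE-luc HepG2 cells carrying an Nrf2-responsive luciferase reporter were plated in medium with 1% dialyzed FBS, left 6 hr at 37 C to attach, then exposed to compound for 16 hr. Luciferase luminescence was read after ONE-Glo addition.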

[17] = qHTS assay for small molecule agonists of the antioxidant response element (ARE) signaling pathway measured by Nrf2-dependant transcriptional activity - cell viability counter screen (AID 720653; active = well fitted curve in the direction sought with a large enough effect in the repeat runs; an effect the other way counts as inactive or inconclusive; also: % is scaled to controls: 0 for no effect and ±100 for the full control effect); details: ARE-bla HepG2 viability, CellTiter-Glo ATP luminescence, 16 h; max response: stronger effect = lower value
How it was run: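 ARE-bla HepG2 cells (2,000/well) rested 5 hrs at 37C/5% CO2, then exposed to compounds in DMSO for 16 hrs. Viability was read in the same wells as intracellular ATP by luminescence, 30 min at room temperature after reagent addition.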

[18] = qHTS assay for cell viability of HEK293 cells (AID 743288); details: ATP luminescence (CellTiter-Glo), 18 h; max response: stronger effect = lower value; also: % is scaled to controls: 0 for no effect and ±100 for the full control effect; nearly all actives have a fitted effect of over 50% in size
How it was run: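 After 18 h compound exposure at 37 C, parental HEK293 cells (2,000/well) are lysed with CellTiter-Glo and luminescence is read following 30 min at room temperature.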

[19] = qHTS assay for cell viability of the p53RE-bla HCT-116 cell line (AID 743292); also: % is scaled to controls: 0 for no effect and ±100 for the full control effect; nearly all actives have a fitted effect of over 55% in size
How it was run: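 CellSensor p53RE-bla HCT-116 cells, 4,000/well, preincubated 5 h at 37 C, then exposed to compounds in DMSO for 16 h at 37 C. Viability read as CellTiter-Glo luminescence (intracellular ATP) after 30 min at room temperature.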

[20] = NCATS anti-infectives library activity on HEK293 viability as a counter-qHTS vs the C. elegans viability qHTS (AID 1745854); also: % is scaled to controls: 0 for no effect and ±100 for the full control effect
How it was run: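 Cytotoxicity counter-screen to a worm viability qHTS: CellTiter-Glo luminescence read 10 min after reagent addition. Compounds (final up to 41.7 uM, a 1:5 dilution series) incubated 24 hr at 37C with 1,500 HEK293 cells per well; digitonin control.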

[21] = target: Glutathione peroxidase 1 (Homo sapiens) (UniProt P07203); assay: Primary qHTS Assay for Inhibitors of Recombinant Selenoprotein Glutathione Peroxidase 1 (GPX1) (AID 1845191); also: nearly all actives have a fitted effect of over 65% in size
How it was run: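 GPX1 10 nM, GR 100 nM, GSH 1 mM, NADPH 0.5 mM, CHP 0.5 mM (final). 30-min cpd preincubation, RT. Ex340/Em450 read t=0, t=15 min.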

[22] = target: Nuclear receptor subfamily 1 group I member 2 (Rattus norvegicus) (UniProt Q9R1A7); assay: qHTS assay for small molecule activators of the rat pregnane X receptor (rPXR) signaling pathway (AID 651751; call rule not given here; also: 0% is about no effect); details: rPXR reporter cells, luciferase (One-Glo), 24 h
[23] = qHTS assay for small molecule activators of the human pregnane X receptor (PXR) signaling pathway (AID 720659; call rule not given here; also: 0% is about no effect)

Retinoic acid receptor RXR-alpha (Homo sapiens), sequence (P19793 whole entry, looked up): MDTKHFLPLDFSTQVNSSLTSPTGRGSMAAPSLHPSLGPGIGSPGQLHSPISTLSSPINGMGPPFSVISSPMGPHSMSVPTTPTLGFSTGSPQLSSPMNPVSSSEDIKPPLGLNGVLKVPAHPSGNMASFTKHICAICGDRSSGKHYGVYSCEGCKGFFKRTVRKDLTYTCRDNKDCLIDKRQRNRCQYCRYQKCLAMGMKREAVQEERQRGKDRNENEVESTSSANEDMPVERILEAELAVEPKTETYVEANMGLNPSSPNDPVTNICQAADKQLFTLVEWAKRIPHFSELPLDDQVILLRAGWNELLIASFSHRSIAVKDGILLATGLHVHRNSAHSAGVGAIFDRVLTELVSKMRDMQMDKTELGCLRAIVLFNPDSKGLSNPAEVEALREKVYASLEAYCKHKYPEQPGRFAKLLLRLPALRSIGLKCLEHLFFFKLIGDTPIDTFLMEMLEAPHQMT
Thyroid hormone receptor beta (Homo sapiens), sequence (P10828 whole entry, looked up): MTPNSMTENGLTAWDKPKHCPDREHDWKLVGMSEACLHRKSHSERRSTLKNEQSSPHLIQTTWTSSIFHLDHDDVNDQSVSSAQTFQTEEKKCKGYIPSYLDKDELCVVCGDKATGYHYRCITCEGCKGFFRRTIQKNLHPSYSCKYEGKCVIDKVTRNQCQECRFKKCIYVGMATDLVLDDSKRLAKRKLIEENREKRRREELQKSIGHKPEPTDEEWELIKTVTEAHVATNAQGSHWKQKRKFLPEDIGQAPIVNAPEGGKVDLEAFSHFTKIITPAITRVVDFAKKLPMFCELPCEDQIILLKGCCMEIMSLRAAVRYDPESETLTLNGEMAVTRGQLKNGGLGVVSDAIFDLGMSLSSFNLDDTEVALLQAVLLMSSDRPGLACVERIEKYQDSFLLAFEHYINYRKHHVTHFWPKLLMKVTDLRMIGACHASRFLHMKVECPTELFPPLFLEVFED
Vitamin D3 receptor (Homo sapiens), sequence (P11473 whole entry, looked up): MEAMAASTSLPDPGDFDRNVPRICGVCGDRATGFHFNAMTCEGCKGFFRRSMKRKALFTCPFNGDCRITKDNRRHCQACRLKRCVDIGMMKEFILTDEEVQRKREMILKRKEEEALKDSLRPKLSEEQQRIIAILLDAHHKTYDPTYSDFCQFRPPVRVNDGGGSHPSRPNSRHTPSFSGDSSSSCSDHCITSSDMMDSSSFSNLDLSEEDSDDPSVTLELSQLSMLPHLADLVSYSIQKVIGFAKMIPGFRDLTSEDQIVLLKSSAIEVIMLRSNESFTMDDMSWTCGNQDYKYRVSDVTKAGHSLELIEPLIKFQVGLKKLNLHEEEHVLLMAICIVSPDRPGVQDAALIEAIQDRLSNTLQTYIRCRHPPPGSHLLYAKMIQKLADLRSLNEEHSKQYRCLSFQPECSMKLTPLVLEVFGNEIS
Peroxisome proliferator-activated receptor gamma (Homo sapiens), sequence (P37231 whole entry, looked up): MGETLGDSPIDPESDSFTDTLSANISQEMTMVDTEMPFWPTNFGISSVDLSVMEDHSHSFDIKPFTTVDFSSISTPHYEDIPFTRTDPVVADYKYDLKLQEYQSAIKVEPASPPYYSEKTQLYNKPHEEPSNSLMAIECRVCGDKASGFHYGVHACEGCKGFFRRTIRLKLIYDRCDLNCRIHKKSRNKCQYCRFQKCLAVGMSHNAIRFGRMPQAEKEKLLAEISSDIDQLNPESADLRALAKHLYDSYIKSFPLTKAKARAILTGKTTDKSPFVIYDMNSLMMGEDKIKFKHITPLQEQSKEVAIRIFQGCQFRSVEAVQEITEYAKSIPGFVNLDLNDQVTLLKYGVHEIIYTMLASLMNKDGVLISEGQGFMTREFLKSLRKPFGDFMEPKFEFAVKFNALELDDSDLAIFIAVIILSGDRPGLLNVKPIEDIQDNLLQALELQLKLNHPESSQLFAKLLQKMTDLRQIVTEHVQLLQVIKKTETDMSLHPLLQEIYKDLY
Peroxisome proliferator-activated receptor alpha (Homo sapiens), sequence (Q07869 whole entry, looked up): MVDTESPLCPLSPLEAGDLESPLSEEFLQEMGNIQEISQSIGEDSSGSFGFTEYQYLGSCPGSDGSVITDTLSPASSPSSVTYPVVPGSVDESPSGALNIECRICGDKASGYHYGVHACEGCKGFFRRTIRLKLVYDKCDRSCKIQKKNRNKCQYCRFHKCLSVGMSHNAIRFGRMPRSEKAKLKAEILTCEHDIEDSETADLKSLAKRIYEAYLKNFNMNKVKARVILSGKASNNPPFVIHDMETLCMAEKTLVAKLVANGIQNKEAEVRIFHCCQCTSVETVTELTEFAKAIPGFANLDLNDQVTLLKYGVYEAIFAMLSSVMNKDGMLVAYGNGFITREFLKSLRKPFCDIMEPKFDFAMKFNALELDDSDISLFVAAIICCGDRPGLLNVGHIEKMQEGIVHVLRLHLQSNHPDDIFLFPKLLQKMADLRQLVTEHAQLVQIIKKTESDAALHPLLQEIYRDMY
Peroxisome proliferator-activated receptor delta (Homo sapiens), sequence (Q03181 whole entry, looked up): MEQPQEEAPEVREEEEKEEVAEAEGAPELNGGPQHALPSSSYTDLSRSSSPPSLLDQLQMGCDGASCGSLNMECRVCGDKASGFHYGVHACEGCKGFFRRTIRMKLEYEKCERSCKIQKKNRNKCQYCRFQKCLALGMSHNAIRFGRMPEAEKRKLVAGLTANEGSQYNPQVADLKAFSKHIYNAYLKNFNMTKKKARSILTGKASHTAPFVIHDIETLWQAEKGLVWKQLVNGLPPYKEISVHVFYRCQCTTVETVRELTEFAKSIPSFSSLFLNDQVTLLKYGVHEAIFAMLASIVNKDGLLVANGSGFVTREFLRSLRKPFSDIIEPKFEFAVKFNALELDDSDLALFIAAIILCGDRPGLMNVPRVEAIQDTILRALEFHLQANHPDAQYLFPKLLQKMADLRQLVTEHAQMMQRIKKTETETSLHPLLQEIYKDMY
Glutathione peroxidase 1 (Homo sapiens), sequence (P07203 whole entry, looked up): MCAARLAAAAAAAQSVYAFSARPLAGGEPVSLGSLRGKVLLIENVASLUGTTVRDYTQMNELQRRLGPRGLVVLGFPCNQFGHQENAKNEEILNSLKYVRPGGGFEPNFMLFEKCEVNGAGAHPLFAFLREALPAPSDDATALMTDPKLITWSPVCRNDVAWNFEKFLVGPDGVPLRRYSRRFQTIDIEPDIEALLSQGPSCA
Nuclear receptor subfamily 1 group I member 2 (Rattus norvegicus), sequence (Q9R1A7 whole entry, looked up): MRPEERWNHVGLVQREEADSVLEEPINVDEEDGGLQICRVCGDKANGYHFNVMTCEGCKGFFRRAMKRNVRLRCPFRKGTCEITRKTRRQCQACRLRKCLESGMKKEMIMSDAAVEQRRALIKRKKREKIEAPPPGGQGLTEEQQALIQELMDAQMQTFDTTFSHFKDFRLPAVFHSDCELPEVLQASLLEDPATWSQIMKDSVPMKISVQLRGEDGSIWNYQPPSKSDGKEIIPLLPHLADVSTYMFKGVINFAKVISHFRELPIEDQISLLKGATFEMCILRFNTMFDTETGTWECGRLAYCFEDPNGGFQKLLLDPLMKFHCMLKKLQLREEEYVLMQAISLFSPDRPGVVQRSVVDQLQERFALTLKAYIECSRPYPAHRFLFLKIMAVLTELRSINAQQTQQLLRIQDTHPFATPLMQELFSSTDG

C[Si](C)(C)O[Si](C)(C)O[Si](C)(C)C
25.8%: max response [1]
-9.81%: max response [10]
-9.58%: max response [7]
inactive: Potency [2] | outcome [3] | outcome [4] | outcome [5] | outcome [6] | outcome [8] | outcome [9] | max response [11] -6.04% | activity change % (negative = inhibition) [12] -8.82% | activation [13] -8.05% | activation [14] -0.707% | max response [15] 0.325% | Potency [16] | max response [17] 4.82% | max response [18] -3.28% | Potency [19] | Potency [20] | Potency [21] | max response [22] 0.588% | outcome [23]
